# Sm TGR inh = inhibitors of Schistosoma mansoni thioredoxin glutathione reductase; Q962Y6; purified TGR, DTNB reduction, TNB absorbance 405 nm; Potency, µM (highest dose often 114 µM), for inactives: at the top dose activity change, negative = inhibition, actives largely listed as inhibitors; hit rate 3% among 360,000; AID 485364; further: nearly all actives have a fitted effect of over 60% in size
#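 TGR 20 nM + NADPH 100 uM (dispensed conc.), cpd preinc 15 min RT; start with NADPH (500 uM addition) then DTNB (15 mM addition). Kinetic TNB absorbance, 405 nm filter. Four-parameter Hill fit across titration.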
# Tb PYK inh = blocks Trypanosoma brucei pyruvate kinase | hit rate 0.12% among 410,000 | Potency, µM (doses to about 76.8 µM), for inactives: at the top dose activity, negative = inhibition, hits mostly inhibitors | AID 624173 | TbPYK enzyme, Kinase-Glo Plus ATP luminescence, 45 min | Q57TT1; further: nearly all actives have a fitted effect of over 50% in size
#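 In this concentration-response screen, enzyme-free wells defined baseline while DMSO plates tracked drift. Each reaction combined TbPYK, substrate, compound and 130 uM ADP for 45 min at room temperature. Kinase-Glo Plus luminescence gave the signal.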
# LmPK inhibitor = LmPK (Leishmania mexicana) enzyme inhibition; Q27686; purified LmPK, Kinase-Glo ATP luminescence, 1 h; Potency, µM (top dose mostly 57.5 µM), for inactives: at the highest dose activity change, negative = inhibition, most hits filed as inhibitors; hit rate 0.37% among 290,000; AID 1721
# Target sequence (Q27686 whole entry, looked up): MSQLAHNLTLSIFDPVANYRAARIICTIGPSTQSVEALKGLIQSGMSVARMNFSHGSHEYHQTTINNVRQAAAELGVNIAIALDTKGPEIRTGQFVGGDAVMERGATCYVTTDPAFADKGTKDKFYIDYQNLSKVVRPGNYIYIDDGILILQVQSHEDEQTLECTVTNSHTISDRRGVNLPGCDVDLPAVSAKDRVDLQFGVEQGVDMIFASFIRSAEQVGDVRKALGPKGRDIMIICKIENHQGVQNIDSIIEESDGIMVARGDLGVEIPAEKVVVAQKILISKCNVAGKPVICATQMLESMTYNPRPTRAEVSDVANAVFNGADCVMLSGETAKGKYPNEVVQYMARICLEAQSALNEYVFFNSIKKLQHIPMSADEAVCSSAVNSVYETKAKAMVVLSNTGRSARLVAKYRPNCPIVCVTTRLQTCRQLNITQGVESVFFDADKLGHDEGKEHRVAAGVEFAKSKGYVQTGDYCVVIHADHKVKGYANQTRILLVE
#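 In 50 mM imidazole pH 7.2 with 7 mM MgCl2, LmPK (0.1 nM) turned over PEP (0.5 mM) and ADP (0.1 mM) for 1 h at room temperature. Luciferase read-out of ATP.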
# RE007 growth inh = less growth of the S. pombe RE007 Vpr strain; S. pombe RE007 Vpr strain, BacTiter-Glo ATP luminescence, 24 h; Potency, µM (doses to about 92.2 µM), for the others: at the highest dose activity change, negative = less growth, usual class: inhibitors; hit rate 0.21% among 360,000; AID 651644; active means well fitted falling curve with a large enough effect; inconclusive means small, poorly fitted or top-dose-only effect; inactive means no such curve, though single readings can be large or run the other way; further: nearly all actives have a fitted effect of over 50% in size
#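 Fission yeast RE007 carrying one integrated HIV-1 vpr copy, seeded at OD 0.01 in PMG+AL medium with 23 nL pinned compound. Grown 24 h at 30 degrees; viability read by BacTiter-Glo luminescence after 5 min.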
# * hit, by the source's call; u = inconclusive; x = not tested or not shown; [ ] = remark or other dose. Rows were chosen to be rich in hits. Some 3% of all compounds tested hit in one or more screens of this group. Unless noted, the call rests on the fitted dose curve; in most records, active means well fitted curve in the direction sought with a large enough effect; inconclusive means small, poorly fitted or top-dose-only effect, or another doubt; inactive means no such curve, though single readings can be large; an effect the other way counts as inactive or inconclusive. On the % scale 0 is the no-effect control and ±100 the full control effect; potency means the concentration at half of the fitted maximal effect.
SMILES,Sm TGR inh,Tb PYK inh,LmPK inhibitor,RE007 growth inh
COc1ccc(-c2ccc(SCC(=O)N3CCOCC3)nn2)cc1,4.8%,10.2%,-8.6%,1.9%
Cc1ccccc1CN1C(=O)C(O)(CC(=O)c2cccc(Br)c2)c2ccccc21 (stereo not drawn),2.6%,7.1%,x,x
COc1cccc(C(=O)c2ncc(C(F)(F)F)cc2Cl)c1,50.1µM*,-7.0%,-0.7%,5.5%
O=C1NN(c2ccccc2)C(=O)/C1=C/c1ccc(Sc2ccc(Cl)cc2)o1,u,-4.5%,-0.5%,-1.1%
O=C1CC(N2CCC(c3nc4ccccc4o3)CC2)C(=O)N1Cc1cccs1 (stereo not drawn),50.1µM*,-4.3%,0.7%,u
CSc1ncc(CN2CCCC(C(=O)Nc3ccc(-c4ccco4)cc3)C2)cn1 (stereo not drawn),17.8µM*,-14.7%,1.5%,-0.7%
CCN(CC)CCCNC(=O)c1[nH]c2ccccc2c1Sc1ccc(Cl)cc1,5.01µM*,-1.4%,2.5%,1.4%
NS(=O)(=O)c1cccc(NC(=S)NC(=O)c2cccc([N+](=O)[O-])c2)c1,15.8µM*,-0.2%,-0.2%,9.7%
CCNC(=O)C1(C)CCCN(C(=O)c2cccc(C)c2C)C1 (stereo not drawn),x,5.8%,x,6.2%[18.4 µM]
Cc1ccc(NS(=O)(=O)c2ccc(-c3cc(C)no3)cc2)c(Br)c1,6.6%,1.5%,x,x
Oc1ccccc1Oc1ncc(Br)c(N2CCOCC2)n1,-3.8%,1.3%,-0.3%,6.0%
CC/C(=N\Nc1cccc2ccccc12)c1c(O)[nH]c(=O)[nH]c1=O,79.4µM*,-1.7%,1.1%,u
Cn1c(CNC(=O)c2ccco2)nnc1SCC(=O)c1ccc(F)cc1,10µM*,-5.7%,-9.7%,7.9%
CC1CCN(C(=O)CN2C(=O)NC3(CCC(C)CC3)C2=O)CC1 (stereo not drawn),-3.5%,2.7%,x,2.6%
COc1cc(NC(=S)NCc2cccnc2)cc(OC)c1OC,u,-3.4%,-1.1%,0.0%
O=C(COC(=O)c1cccnc1Cl)c1ccc(OC(F)F)cc1,-1.5%,-1.2%,15.8µM*,-9.8%
Cc1ccc(C(=O)Nc2ccc3c(c2)OCO3)cc1NC(=O)c1ccco1,0.9%,0.0%,3.0%,16.1%
COc1ccc(N=Cc2c(O)c3ccccc3n2C(C)=O)cc1,28.2µM*,-2.6%,-23.9%,u
Cc1ccc(-n2c(-c3cc(-c4ccco4)[nH]n3)n[nH]c2=S)c(Br)c1,-31.2%,u,u,14.1%
Cc1nc2scc(-c3ccccc3)c2c(=O)n1N=C1C=CC(=O)C=C1,-5.2%,3.98µM*,-20.7%,-4.4%
CCOC(=O)C1=NOC2C(=O)N(c3ccc(Cl)cc3Cl)C(=O)C12 (stereo not drawn),3.55µM*,0.6%,0.2%,1.6%
Cc1ccccc1Cn1c(=O)n(CCCCC(=O)NCCc2ccccc2)c(=O)c2ccccc21,-3.5%,1.3%,x,x
C#CCOCCOCCOCCNc1nc(N2CCN(C(=O)CCCCCCCCCCNC(=O)[C@H]([C@@H](C)CC)n3cc(CCCCCN)nn3)CC2)nc(N2CCN(C(=O)CCCCCCCCCCNC(=O)[C@H](CCCCN)n3cc(CCCC(=O)O)nn3)CC2)n1,-4.2%,-3.8%,x,11.0%
Cc1ccc(C(=O)COC(=O)C(Cc2c[nH]c3ccccc23)NC(=O)c2ccc(C(C)(C)C)cc2)cc1 (stereo not drawn),11.2µM*,-14.2%[15.4 µM],x,x
Cc1cccc2sc(N(Cc3cccnc3)C(=O)CCOc3ccccc3)nc12,3.55µM*,0.0%,x,x
SMILES,Sm TGR inh,Tb PYK inh,LmPK inhibitor,RE007 growth inh
COC(=O)CCC(=O)OC1(C)C(=O)C=C2C=C3CCCN3C=C2C1=O (stereo not drawn),u,-3.1%,-7.5%[11.5 µM],-5.8%
O=C(c1cnccn1)N1CCC[C@@]2(CCN(c3ccncc3)C2)C1,x,5.1%,x,x
Cc1ccc(-c2nnc(-c3cccs3)o2)cc1,x,-0.3%,u,20µM*
CN(C)C(=O)c1ccc(NC(=O)c2ccc(-c3ccc(Cl)cc3)o2)cc1,31.6µM*,1.1%,x,6.1%
Oc1ccc(CCNCCCCCCNCCc2ccccc2)cc1O,x,10.4%,x,x
CCCN1C(=O)CC(c2ccco2)Sc2ccccc21 (stereo not drawn),14.1µM*,-18.6%,1.8%,-15.2%
O=S(=O)(Nc1cccc(-c2ccc(N3CCCCC3)nn2)c1)c1ccc(Cl)s1,4.9%,0.0%,x,x
